In PubChem BioAssay (NCATS) one finds max response, outcome and Potency data, which are given here for 4 compounds.

One experiment has as its system CRL-7250. Nature of the experiment: Cytotoxic Profiling of Annotated Libraries Using Quantitative High-Throughput Screening (AID 1296008). Further: nearly all actives have a fitted effect of over 60% in size. Further: potency means the concentration at half of the fitted maximal effect. On max response: on the % scale 0 is the no-effect control and ±100 the full control effect. Conditions: Five cell lines viability, CellTiter-Glo ATP luminescence, 48-72 h; max response: active compounds read low. The essentials: (§1)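 Cytotoxicity was measured as CellTiter-Glo ATP luminescence, read after 10 min at room temperature. Compound treatment of the cells lasted 48 or 72 hr at 37 degrees Celsius in a qHTS format.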
(In ATP-based viability assays light output follows the ATP content of the culture.)

Another experiment relates to HEK293. The description is as above. Conditions: Five cell lines viability, CellTiter-Glo ATP luminescence, 48-72 h; max response: active compounds read low. The method in brief:
as §1

In experiment [1] the test system is HaCat. The description is as above. To be noted: Five cell lines viability, CellTiter-Glo ATP luminescence, 48-72 h; max response: active compounds read low. The method in brief:
as §1

In another experiment the test system is KB-3-1. The experiment is described as above. Conditions: Five cell lines viability, CellTiter-Glo ATP luminescence, 48-72 h; max response: active compounds read low. The method in brief: as §1
Experiment [2] deals with NIH3T3. Described as above. Conditions: Five cell lines viability, CellTiter-Glo ATP luminescence, 48-72 h; max response: active compounds read low. The method in brief:
as §1

The subject of experiment [3] is HACAT. Nature of the experiment: qHTS assay to identify novel small-molecules to repurpose for Merkel cell carcinoma treatment (AID 1296009). Further: nearly all actives have a fitted effect of over 60% in size. To be noted: MCC and control cell lines, CellTiter-Glo viability, 72 h; at 44.8 µM (top of the series) unless noted. The essentials:
(§2)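 After compound transfer in DMSO, plates were kept 72 hr at 37 degree celsius. Luminescent ATP signal from CellTiter-Glo served as viability measure, normalized against DMSO and no-cell controls.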

In the next experiment the test system is MCC-13. The description is as above. To be noted: MCC and control cell lines, CellTiter-Glo viability, 72 h; series mostly up to 46 µM. The essentials: as §2
The subject of a further experiment is MCC-26. The experiment is described as above. Conditions: MCC and control cell lines, CellTiter-Glo viability, 72 h; series mostly up to 46 µM. The essentials:
as §2

A further experiment has as its system MKL-1. Described as above. Conditions: MCC and control cell lines, CellTiter-Glo viability, 72 h; series mostly up to 46 µM. The essentials:
as §2

The next experiment has as its system MKL-2. Described as above. Conditions: MCC and control cell lines, CellTiter-Glo viability, 72 h; series mostly up to 46 µM. The method in brief: as §2
Experiment [4] has as its system NIH3T3. Described as above. To be noted: MCC and control cell lines, CellTiter-Glo viability, 72 h; at 44.8 µM (top of the series) unless noted. The essentials:
as §2

The test system of the next experiment is UISO. The description is as above. To be noted: MCC and control cell lines, CellTiter-Glo viability, 72 h; series mostly up to 46 µM. The essentials: as §2
The next experiment deals with WaGa. The experiment is described as above. Conditions: MCC and control cell lines, CellTiter-Glo viability, 72 h; series mostly up to 46 µM. The method in brief:
as §2

The subject of a further experiment is C33A. The experiment can be described thus: Primary qHTS to identify gynecologic anti-cancer compounds using libraries of approved drugs and bioactive compounds (AID 1345084). Further: on the % scale 0 is the no-effect control and ±100 the full control effect; nearly all actives have a fitted effect of over 55% in size. Conditions: Gynecologic cancer cell panel viability, ATPlite luminescence, 48 h; series mostly up to 57.5 µM. The essentials:
(§3)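 ATP-based viability (ATPlite), 1,000 cells/well, 16 h pre-incubation, 48 h compound at 37 C, 5% CO2, 15 min RT before read.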
Background: qHTS replaces the single test concentration by a dilution series.

The subject of a further experiment is CAOV3. The experiment is described as above. Conditions: Gynecologic cancer cell panel viability, ATPlite luminescence, 48 h; series mostly up to 57.5 µM. The method in brief: as §3
For another experiment, the system named is CASKI. The experiment is described as above. To be noted: Gynecologic cancer cell panel viability, ATPlite luminescence, 48 h; series mostly up to 57.5 µM. The essentials:
as §3

A further experiment has as its system Es-2. Described as above. To be noted: Gynecologic cancer cell panel viability, ATPlite luminescence, 48 h; series mostly up to 57.5 µM. The essentials: as §3
For a further experiment, the system named is HeLa. The description is as above. To be noted: Gynecologic cancer cell panel viability, ATPlite luminescence, 48 h; series mostly up to 57.5 µM. The essentials: as §3
The next experiment has as its system W2. The experiment can be described thus: qHTS profiling for inhibitors of Plasmodium falciparum proliferation (AID 504749).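 Further: 0% = DMSO vehicle and full inhibition = artemisinin control; nearly all actives have a fitted effect of over 60% in size.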 Conditions: P. falciparum in erythrocytes, SYBR Green DNA, 72 h; series mostly up to 28.7 µM. The essentials:
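Three-day growth assay of blood-stage parasites in erythrocytes (0.3% parasitemia, 2.5% hematocrit) at 37 C, 5% CO2, quantified by SYBR Green DNA staining after overnight detergent lysis.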

Another experiment has as its system HEK293T. The experiment can be described thus: qHTS assay to identify novel small-molecules to repurpose for Merkel cell carcinoma treatment (AID 1296009). Further: nearly all actives have a fitted effect of over 60% in size. Conditions: MCC and control cell lines, CellTiter-Glo viability, 72 h; at 44.8 µM (top of the series) unless noted. The essentials: as §2

SMILES strings stand for the structures. “And” between values parts separate entries of the source, which are not always exact repeats. Identical values can stand only once. Records with an inconclusive call do not appear. Values without a mark were called inactive. The source made the active and inactive calls. The call rests on the fitted dose curve; in most records, active means well fitted curve in the direction sought with a large enough effect; inconclusive means small, poorly fitted or top-dose-only effect, or another doubt; inactive means no such curve, though single readings can be large; an effect the other way counts as inactive or inconclusive.

Regarding `CC1=NN(c2ccccc2)C(=O)C1`, the max response in the experiment with CRL-7250 was -10.4% and -10.5%; in the experiment with HEK293, -7.12% and -3.41% and -4.46%; in the experiment with HaCat [1] it was -6.55%; in the experiment with KB-3-1, 3.2%; in the experiment with NIH3T3 [2] it was 2.82%. For the same compound, the call in the experiment with CRL-7250, in the experiment on HaCat [1], in the experiment with KB-3-1, with NIH3T3 [2], in the experiment with HACAT [3] and in the experiment on NIH3T3 [4] was inactive. Moreover, the Potency result with MCC-13, in the experiment on MCC-26, in the experiment with MKL-1, with MKL-2, with UISO and in the experiment on WaGa was “inactive” each time. The Potency entry in the experiment with C33A, with CAOV3, in the experiment with CASKI, in the experiment on Es-2 and in the experiment on HeLa was “inactive” each time.
Consider `CS(=O)(=O)c1ccc([C@@H](O)[C@@H](CO)NC(=O)C(Cl)Cl)cc1`, for which the max response in the experiment with CRL-7250 was -2.94%; with HaCat [1], 4.09%; in the experiment with KB-3-1, -5.5%; in the experiment on NIH3T3 [2], 1.24% and 2.73%. In addition, the call with CRL-7250, in the experiment with HaCat [1] and with HACAT [3] was inactive. For the same compound, in the experiment with HEK293, the Potency is 2990 nM (active). Further, the Potency result in the experiment with MCC-13, with MCC-26, in the experiment on MKL-1, in the experiment with MKL-2, in the experiment with UISO and in the experiment on WaGa was “inactive” in each case. Moreover, the Potency result in the experiment on C33A, in the experiment on CAOV3, in the experiment with CASKI and with Es-2 was “inactive” each time.
For `Cc1cccc(Nc2ccncc2S(=O)(=O)NC(=O)NC(C)C)c1`, the Potency entry in the experiment with W2, in the experiment with MCC-13, in the experiment with MCC-26, in the experiment on MKL-1, with MKL-2 and in the experiment with UISO was “inactive” each time. The Potency result in the experiment on WaGa, with C33A, with CAOV3, with CASKI, with Es-2 and in the experiment on HeLa was “inactive” throughout. Also, the max response in the experiment with CRL-7250 is -14.3%; with HEK293, 1.87% and -6.16%; in the experiment on HaCat [1], -0.391%; in the experiment on KB-3-1, -4.26% and -4.09%; with NIH3T3 [2], 4.21% and -1.03%. In addition, the compound was classed as inactive in the experiment with CRL-7250, with HaCat [1] and in the experiment with HACAT [3].
Regarding `C[C@@H]1CN(c2c(F)c(N)c3c(=O)c(C(=O)O)cn(C4CC4)c3c2F)C[C@H](C)N1`, the max response in the experiment with CRL-7250 was -4.39%; in the experiment with HaCat [1], -0.171%; in the experiment with KB-3-1, 8.25% and 3.23%; in the experiment on NIH3T3 [2], 0.0179% and 2.17%. In addition, the compound was called inactive in the experiment with CRL-7250, in the experiment on HEK293 and in the experiment on HaCat [1]. For the same compound, the outcome with HACAT [3] and in the experiment with HEK293T was “inactive [at 17.4 µM]” each time. The Potency result in the experiment on MCC-13, in the experiment with MKL-1, in the experiment with MKL-2, with UISO, in the experiment on WaGa and with C33A was “inactive” in each case. The Potency entry in the experiment with CAOV3, in the experiment on CASKI, in the experiment on Es-2 and in the experiment on HeLa was “inactive” in each case.
